# Source: PubChem (several laboratories)
# In the library only some 5.1% were active in any assay of this set; here they are far more common.
# GRIN3A LBD mod = binders of NR3A ligand-binding domain, primary screen, biophysical, differential scanning fluorimetry, uHTS; Glutamate receptor ionotropic, NMDA 3A (GRIN3A) ligand-binding domain; NR3A LBD differential scanning fluorimetry, Tm shift; 0% = protein alone, 100% = glycine-bound protein; Tm shift relative to glycine control, % at 25 µM; actives 2.5% (n = 340,000);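 active = melting temperature shift of at least 10% of the positive control shift, at one fixed dose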
# CRFR2-BP ag = agonists of CRF-BP/CRF-R2 complex, primary screen, cell-based, HEK293, calcium dye fluorescence, uHTS | CRF-binding protein / CRF receptor 2 complex (human) | calcium dye fluorescence (FLIPR); percent of saturating CRF peptide response | activation, % at 13.2 µM | actives 0.46% (n = 350,000);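 active = activation of at least 50%, plus an integration ratio under a set limit after plate pattern correction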;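 note: plate controls were neutral control wells without compound for no effect and CRF at EC100 for full effect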
# CRFBP-R2 block = antagonists of CRF-BP/CRF-R2 complex, primary screen, cell-based, HEK293, calcium dye fluorescence, uHTS. AID 588475, 2011. actives 0.59% (n = 350,000). inhibition, % at 11.8 µM. CRF-induced calcium fluorescence;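 active = inhibition of the ligand-induced calcium signal above about 50% at the single tested concentration, limit read from the data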
# MPTP block = mitochondrial permeability transition pore inhibitors, primary screen, biochemical, isolated mouse mitochondria, absorbance; Ca2+ swelling absorbance, 30 min; inhibition, % at 10 µM; actives 1.4% (n = 360,000); AID 602449, 2012;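 active = inhibition of 50% or more, scaled per plate between neutral and stimulator controls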;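 note: 0% = DMSO wells given calcium and 100% = 1 mM EGTA wells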
# ANO1 activ = TMEM16A chloride channel activators or potentiators, primary screen, cell-based, HTS | actives 0.3% (n = 340,000) | HEK293 TMEM16A/YFP-H148Q/I152L, iodide quench fluorescence; active compounds read low | AID 623877, 2012 | B-score at 10 µM | Anoctamin-1 (Mus musculus), Q8BHY3;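 active = fluorescence-ratio B-score plate-corrected deviation score at least 3 library SD below zero, with starting fluorescence score within 5 deviations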;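 note: channel opened by trigger with iodide after compound preincubation; score built on the fluorescence ratio of max minus min over baseline; more negative score means more quench and so TMEM16A activation or potentiation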
# Target sequence (Q8BHY3 whole entry, looked up): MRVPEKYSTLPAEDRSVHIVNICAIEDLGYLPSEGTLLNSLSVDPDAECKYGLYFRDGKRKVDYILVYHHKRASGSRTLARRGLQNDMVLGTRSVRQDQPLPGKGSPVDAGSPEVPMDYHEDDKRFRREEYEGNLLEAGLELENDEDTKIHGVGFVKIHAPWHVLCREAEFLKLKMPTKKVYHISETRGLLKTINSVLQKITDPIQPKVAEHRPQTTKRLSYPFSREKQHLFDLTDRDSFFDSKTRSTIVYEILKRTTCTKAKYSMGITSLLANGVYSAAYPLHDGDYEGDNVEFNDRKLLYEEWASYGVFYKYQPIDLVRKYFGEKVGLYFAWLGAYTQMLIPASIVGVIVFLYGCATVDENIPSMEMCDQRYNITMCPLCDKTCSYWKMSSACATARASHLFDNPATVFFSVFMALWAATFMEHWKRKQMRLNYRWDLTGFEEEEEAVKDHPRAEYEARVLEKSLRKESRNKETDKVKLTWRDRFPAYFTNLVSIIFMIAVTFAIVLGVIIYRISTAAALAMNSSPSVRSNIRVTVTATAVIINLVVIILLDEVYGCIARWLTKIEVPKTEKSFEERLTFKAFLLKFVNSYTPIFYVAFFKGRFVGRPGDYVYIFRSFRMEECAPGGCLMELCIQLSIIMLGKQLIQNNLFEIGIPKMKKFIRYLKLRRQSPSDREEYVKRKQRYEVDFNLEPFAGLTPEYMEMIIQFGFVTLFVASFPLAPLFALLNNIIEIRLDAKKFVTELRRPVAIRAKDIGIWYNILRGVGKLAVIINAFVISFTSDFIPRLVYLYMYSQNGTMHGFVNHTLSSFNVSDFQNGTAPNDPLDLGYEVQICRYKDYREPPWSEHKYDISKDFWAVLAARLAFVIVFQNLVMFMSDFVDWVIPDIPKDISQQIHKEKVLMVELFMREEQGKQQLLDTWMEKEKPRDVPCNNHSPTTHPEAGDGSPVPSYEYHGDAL
# ANO1 block = TMEM16A chloride channel inhibitors, primary screen, cell-based, HTS. Anoctamin-1 (Mus musculus), Q8BHY3. HEK293 TMEM16A/YFP iodide influx fluorescence, ionomycin. normalized B-score (activity score, 25-100; higher = stronger inhibition) at 10 µM. actives 1.2% (n = 310,000);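 active = ratio plate-corrected score three or more library SD toward inhibition, starting fluorescence score within five deviations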;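 note: score derived from kinetic fluorescence span divided by baseline fluorescence per well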
# Active calls of the source: *; i = inactive; . = no result given.
SMILES,GRIN3A LBD mod,CRFR2-BP ag,CRFBP-R2 block,MPTP block,ANO1 activ,ANO1 block
CC(=O)N1c2ccc(S(=O)(=O)N(C)CC(=O)N3CCCC3)cc2CC1C (configuration not stated),-2,0,-5,-2,i,i
CN(CC1COc2ccccc2O1)C(=S)Nc1ccccc1 (configuration not stated),0,-2,7,-4,i,i
O=C(N/N=C/c1ccc2c(c1)OCO2)c1cc(-c2ccc(F)cc2)nc2ccccc12,25*,1,-10,7,i,i
CCOc1ccc(NC(=O)Nc2cccc(C(=O)O)c2)cc1,-13,0,1,-2,i,i
CCCCN1CC(=O)N2[C@H]3c4cc(Br)ccc4OC[C@@H]3[C@H](C(=O)OCC)[C@]2(C)C1=O,1,-1,13,-2,i,.
CC(C)(C)NC(=O)CSc1nc2ccc(NC(=O)CSc3nnnn3Cc3ccccc3)cc2s1,2,2,17,10,i,i
CC(=O)c1cccc(NC(=O)C(C)OC(=O)C2=NNC(=O)CC2)c1 (configuration not stated),0,-1,10,1,i,.
O=S(=O)(Nc1ccc2c3c(cccc13)CC2)c1ccc(F)cc1,-10,4,-31,2,i,i
O=C(N/N=C/c1cccs1)c1cc(-c2ccc3ccccc3c2)n[nH]1,13*,-1,-47,3,i,i
O=C(N/N=C/c1c(O)n(-c2ccc(Cl)cn2)c(=O)c2ccccc12)C1CC1,0,2,13,9,i,i
O=C(CC[C@H]1O[C@@H](n2cnc3c(NC(=O)c4ccccc4)ncnc32)[C@H](O)[C@@H]1O)NCc1cccc2ccccc12,.,.,.,0,.,.
Cc1cccc(/C=N/NC(=O)Cc2ccc(Cl)cc2)c1O,2,-2,-1,16,i,i
CCC1(C(=O)OC)NC(c2ccco2)C2C(=O)N(c3ccccc3)C(=O)C21 (configuration not stated),0,4,-2,-1,-4.8*,i
CC(=O)Oc1oc(-c2ccccc2)nc1C=Nc1ccccc1,-1,57*,-14,-2,i,i
O=C(Nc1cccc(-c2csc(-c3ccccc3)n2)c1)c1cccs1,24*,2,-12,7,i,i
CC(=O)c1cccc(NC(=O)CCCOc2ccc(C)cc2)c1,-3,-5,19,1,i,i
Cc1ccc(S(=O)(=O)Nc2ccccc2N2CCCCC2)cc1,1,10,-10,-1,-20*,.
CN(C)c1ccc(/C=C(/NC(=O)c2ccccc2)C(=O)NCCCn2ccnc2)cc1,-2,0,7,1,i,i
CCOc1ccc(-n2c(=S)sc3c(=O)n(-c4ccc(F)cc4)c(SCC(=O)O)nc32)cc1,15*,4,-12,-2,i,i
Oc1c(C=Nc2ccc(Cl)cn2)sc2ccccc12,11*,10,-20,3,i,i
COc1cccc(/C=C2\SC(=O)NC2=O)c1OCc1ccc(C(=O)O)cc1,15*,-2,-4,1,i,i
COc1ccc(CCn2c(-c3ccccc3)nc3c(c(=O)c4ccccc4n3C)c2=O)cc1,.,.,.,.,.,i
COc1ccc(-c2oc3ccccc3c2C(=O)OCc2ccccc2OC)cc1,17*,19,-28,1,i,i
CCC(C)[C@H]1CNCCN1CCc1cccc2ccccc12 (some centres not stated),0,1,-8,5,i,100*
O=C(O)c1ccccc1NS(=O)(=O)c1ccc(NN=Cc2ccccc2F)c([N+](=O)[O-])c1,10*,0,8,45,i,.
SMILES,GRIN3A LBD mod,CRFR2-BP ag,CRFBP-R2 block,MPTP block,ANO1 activ,ANO1 block
CN(C(=O)COC(=O)/C=C/c1cccs1)c1c(N)n(Cc2ccccc2)c(=O)[nH]c1=O,1,-1,18,0,i,i
Cc1cccc(NC(=O)C(CCC(N)=O)NC(=O)OCc2ccccc2)c1 (configuration not stated),0,0,-6,-3,i,i
Cc1ccc(S(=O)(=O)N2[C@@H](c3ccc(F)cc3)C(C(=O)O)=CC[C@H]2c2ccc(C(C)C)cc2)cc1,-8,6,23,2,i,100*
COc1ccc(-n2sc3ccc(F)cc3c2=O)cc1,28*,25,-3,2,i,.
CCN1C/C(=N\S(=O)(=O)/N=C2\CN(CC)C(=O)N2CC)N(CC)C1=O,1,-1,-2,2,-8.2*,i
CC1(C(=O)NS(=O)(=O)C2CC2)CCCN(C(=O)C2(c3ccc(Cl)cc3)CCCC2)C1 (configuration not stated),.,.,.,0,.,.
CCc1nc2c(OCc3ccc(OC)cc3)cccn2c1N(C)C(=O)c1ccncc1,.,.,.,1,.,.
COc1ccccc1CNC(=O)c1nn(C)c2c1CS(=O)(=O)c1ccccc1-2,18*,-1,14,-2,i,i
CN(C)c1ccc(-c2noc(C3CCN(S(=O)(=O)c4ccc(C(=O)O)cc4)CC3)n2)cc1,-12,0,14,-2,i,i
COc1ccc(OC)c(S(=O)(=O)N/N=C(/C)c2c[nH]c3ccccc23)c1,25*,0,2,1,i,i
C[C@@H]1CN([C@H](C)CO)C(=O)c2cc(NC(=O)Nc3cccc4ccccc34)ccc2O[C@H]1CN(C)Cc1ccc(C(F)(F)F)cc1,23*,4,-7,0,.,.
COc1ccc(C(=O)NCCc2c[nH]c3ccccc23)cc1[N+](=O)[O-],25*,-1,0,1,i,i
CC(C)(C)NC(=O)C(c1ccccc1)n1c(=O)c(-c2ccccc2)nc2ccccc21 (configuration not stated),.,.,.,3,.,.
O=C(CN1C(=O)COc2ccccc21)c1cccc(Cl)c1,0,-1,13,-1,.,i
COc1ccccc1N1CCN(CCCNC(=O)Nc2ccccc2C)CC1,1,3,-5,3,i,i
O=C(NC1CCCCCC1)c1ccco1,3,0,3,0,i,i
CCOc1ccc2nc(SCc3cccc(C)c3)nc(C)c2c1,15*,6,-13,42,i,i
